High-throughput results (PubChem BioAssay)
Sampled rows, rich in hits. Any-hit rate of the full collection: about 4.6%.
D1 potentiator: enhances dopamine response at the human D1 receptor; 0.036% of 360,000 active; HEK293 TREx D1 cells, calcium flux, dopamine EC20 potentiation; potentiation, % at 10 µM; P21728; AID 504651; in the data active = potentiation above about 30%; also: 0% is about no effect
TRHR PAM: allosterically enhances the human TRH receptor; P34981; TRHR cells, fluo-8 calcium fluorescence, EC20 TRH enhancement; enhancement, % at 2 µM; 0.66% of 360,000 active; in the data active = enhancement above about 30%; also: 0% is about no effect
Target sequence (P34981 whole entry, looked up): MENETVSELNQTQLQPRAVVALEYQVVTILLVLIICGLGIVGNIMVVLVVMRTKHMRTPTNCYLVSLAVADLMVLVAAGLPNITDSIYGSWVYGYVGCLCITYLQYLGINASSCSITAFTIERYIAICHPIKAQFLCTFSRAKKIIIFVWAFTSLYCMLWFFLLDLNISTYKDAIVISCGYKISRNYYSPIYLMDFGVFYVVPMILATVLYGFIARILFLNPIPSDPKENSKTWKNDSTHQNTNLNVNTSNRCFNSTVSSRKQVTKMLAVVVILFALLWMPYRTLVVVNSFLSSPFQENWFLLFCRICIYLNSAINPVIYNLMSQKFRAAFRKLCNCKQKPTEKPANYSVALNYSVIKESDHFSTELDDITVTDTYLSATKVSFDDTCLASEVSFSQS
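TRHR-expressing cells loaded with fluo-8 calcium dye were read kinetically (ex 480/em 530) during compound addition, then stimulated with an EC20 of TRH (10 nM final). Enhancement of the Gq-mediated intracellular calcium response was scored.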
TRHR ag: agonists of human TRH receptor. activation, % at 2 µM. P34981. 0.18% of 360,000 active. AID 493084. TRHR cells, calcium flux fluo-8, FDSS agonist mode; also: 0% is about no effect
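Steps: seed TRHR cells overnight; add fluo-8 no-wash Ca dye, RT 30 min–1.5 h; record 10 s baseline; pin-transfer compounds; monitor fluorescence 1 cycle/s for the agonist window. Calcium increases flag candidate agonists.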
D1 agonist: activates the human D1 dopamine receptor. HEK293 T-REx D1 cells, calcium flux, agonist mode. 1% of 360,000 active. activation, % at 2 µM; also: 0% is about no effect
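Tetracycline-induced HEK293 TREx D1 cells, force-coupled to calcium signalling, were dye-loaded with a no-wash calcium kit. Compound was pin-added after a 10 s baseline. Fluorescence was read kinetically at 1 cycle/s for 180 s, with calcium rises flagged as agonism.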
D1 antag: human D1 dopamine receptor antagonism; P21728; HEK293 TREx D1 cells, calcium flux, dopamine EC80; stronger effect = lower value; activity change, negative = inhibition, % at 10 µM; 3.2% of 360,000 active; AID 504652; in the data active = activity change below about -30%; also: % is scaled to controls: 0 for no effect and ±100 for the full control effect
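After overnight tetracycline induction at 30 C, force-coupled D1 HEK293 cells took up a no-wash calcium dye at room temperature. Compounds were added and monitored 180 s, and the response to EC80 dopamine was then recorded.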
Numbers without * were called inactive. Rule as the data show it, unless noted: active = activation above about 30%; inactive = the rest.

Screening Cc1ccc(C(=O)N2CCCCC2C(=O)O)o1 (centres undefined) returned D1 potentiator -1, TRHR PAM -3, TRHR ag 0, D1 agonist 1 and D1 antag 5.
For CCOC(=O)c1ccc2c(c1)N(Cc1cccc([N+](=O)[O-])c1)C(=O)c1ccccc1S2 the results were D1 potentiator 2, TRHR PAM -4, TRHR ag 0, D1 agonist 7 and D1 antag -5.
For COc1cc(/C=N/O)cc(Cl)c1OC the results were D1 potentiator 0, TRHR PAM 0, TRHR ag 0, D1 agonist 89* and D1 antag 38.
Screening c1ccc(-c2nc3ccccc3[nH]2)cc1 returned D1 potentiator 2, TRHR PAM 13, TRHR ag 0, D1 agonist 0 and D1 antag 3.
Cc1ccc(C(=O)OCc2cc3ccccc3[nH]c2=O)cc1 was read as D1 potentiator 3, TRHR PAM 38*, TRHR ag 0, D1 agonist 1 and D1 antag 6.
Screening COc1ccc(C(=O)Nc2nc3ccc(S(C)(=O)=O)cc3s2)cc1 returned D1 potentiator -5, TRHR PAM -3, TRHR ag 0, D1 agonist -1 and D1 antag -39*.
`CN1CCc2c(sc3nc(SCC(=O)NCc4ccco4)n(-c4ccccc4)c(=O)c23)C1` gave D1 potentiator -8, TRHR PAM -6, TRHR ag 0, D1 agonist 3 and D1 antag -33*.
COc1ccc(NC(=O)CN(C)C(=O)CCNS(=O)(=O)c2ccc(Br)cc2)cc1 was read as D1 potentiator -8, TRHR PAM 10, TRHR ag 0, D1 agonist 1 and D1 antag -28.
`C/C(=N\NC(=O)c1ccco1)c1ccc(-c2ccccc2)cc1` gave D1 potentiator -4, TRHR PAM 9, TRHR ag 0, D1 agonist 2 and D1 antag -1.
For Cc1ccccc1C(=O)Nc1nnc(-c2ccc(F)cc2)o1 the results were D1 potentiator 0, TRHR PAM 5, TRHR ag 0, D1 agonist -1 and D1 antag -37*.
Screening CSC1=NCCN1C(=O)Cc1ccc(Cl)cc1 returned TRHR PAM -5, TRHR ag 0, D1 agonist 2 and D1 antag 24.
CCc1ccc(/C=C2/Sc3ccccc3N(CC(=O)NCCCN3CCOCC3)C2=O)cc1 was read as D1 potentiator -6, TRHR PAM 8, TRHR ag 5, D1 agonist 9 and D1 antag -52*.
`COC(=O)c1ccc(CN2C(=O)NC(CC(C)C)C2=O)cc1` (centres undefined) gave D1 potentiator 2, TRHR PAM 4, TRHR ag 1, D1 agonist 7 and D1 antag -32*.
CC(C)NC(=O)NC(=O)COC(=O)/C=C/c1ccc2c(c1)OCO2 was read as D1 potentiator -1, TRHR PAM 9, TRHR ag 0, D1 agonist 1 and D1 antag -30*.
For Cn1c(CN2CCN(C(=O)c3ccccc3)CC2)nc2cc([N+](=O)[O-])ccc21 the results were D1 potentiator 3, TRHR PAM -2, TRHR ag 0, D1 agonist 0 and D1 antag -20.
Screening CCOC(=O)c1sc2cccc(F)c2c1S(=O)(=O)N1CCN(c2cccc(Cl)c2)CC1 returned D1 potentiator -3, TRHR PAM -1, TRHR ag 1, D1 agonist 4 and D1 antag 2.
Screening COc1ccc(OC)c(NC(=O)NNC(=O)COc2ccc([N+](=O)[O-])cc2)c1 returned D1 potentiator -5, TRHR PAM 6, TRHR ag 0, D1 agonist 0 and D1 antag -49*.
CCOc1ccc(S(=O)(=O)Nc2ccc(C(=O)N3CCCC3)cc2)cc1 was read as D1 potentiator 4, TRHR PAM -3, TRHR ag 0, D1 agonist 8 and D1 antag 5.
Screening CSc1ccc(S(=O)(=O)NC(C)c2ccccc2)cc1 (centres undefined) returned D1 potentiator 4, TRHR PAM -3, TRHR ag 0, D1 agonist -1 and D1 antag -14.
`S=C(NCCC(c1ccccc1)c1ccccc1)Nc1cccc(Cl)c1` gave D1 potentiator -4, TRHR PAM -2, TRHR ag 0, D1 agonist 3 and D1 antag -49*.
`Cc1ccc(C(=O)C2=C(O)C(=O)N(CCCN(C)C)C23C(=O)N(C)c2ccccc23)o1` (centres undefined) gave D1 potentiator 5, TRHR PAM -1, TRHR ag -1, D1 agonist 2 and D1 antag 8.
COc1cc(CCCN2C(=O)C(=O)NC[C@@H]2c2ccccc2)cc(OC)c1OC was read as D1 potentiator -5, TRHR PAM 5, TRHR ag 0, D1 agonist 1 and D1 antag -1.
For CC1Cc2ccccc2N1C(=O)CSc1nnc(-c2cccc(Cl)c2)o1 (centres undefined) the results were D1 potentiator 0, TRHR PAM 5, TRHR ag -1, D1 agonist 1 and D1 antag -4.
`Cc1ccc2c(=O)cc(C(=O)Nc3ccc(S(=O)(=O)N4CCCCC4C)cc3)oc2c1C` (centres undefined) gave D1 potentiator 1, TRHR PAM -5, TRHR ag 0, D1 agonist 0 and D1 antag -5.
For CC(Sc1nnc(NCc2ccccc2)s1)C(=O)Nc1ccc2c(c1)C(=O)c1ccccc1C2=O (centres undefined) the results were D1 potentiator -6, TRHR PAM 0, TRHR ag 0, D1 agonist 4 and D1 antag -33*.
c1ccc(N2CCN(c3ncnc4[nH]ncc34)CC2)cc1 was read as D1 potentiator -2, TRHR PAM 0, TRHR ag 0, D1 agonist 3 and D1 antag -35*.
Screening COc1ccc(C(=O)/C=C/c2cc(OC)c(O)c(OC)c2)c(F)c1 returned D1 potentiator -4, TRHR PAM 6, TRHR ag -2, D1 agonist 52* and D1 antag -5.
Screening O=C1NC(=Nc2ccccc2)/C(=C/c2ccco2)S1 returned D1 potentiator -11, TRHR PAM -4, TRHR ag 1, D1 agonist 6 and D1 antag -37*.
For N#CCC(N)=C(C#N)C#N the results were D1 potentiator 8, TRHR PAM -8, TRHR ag 38*, D1 agonist 80* and D1 antag 9.
For CSC1=NSC2=NC(=O)/C(=C\c3cccs3)C(=N)N12 the results were D1 potentiator -22, TRHR PAM -4, TRHR ag 1, D1 agonist 5 and D1 antag -3.
